SMILES strings stand for the structures. In all, about 190,000 compounds went through this assay and about 1,300 (0.68%) were called active. Cut-off read from the data, not from the text of the source: active = inhibition above about 50%; inactive = the rest. What follows is part of a selection rich in actives, with near analogues and random picks from the rest.

As a reminder, the inhibition is the change of the read-out against control, counted positive when it falls.

In this test the target is Mannose-6-phosphate isomerase (Homo sapiens) (UniProt P34949). Kind of test: human PMI inhibitors, high substrate, primary screen, biochemical, fluorescence intensity, high mannose 6-phosphate (AID 1220). To be noted: recombinant PMI enzyme, coupled fluorescence intensity; at 20 µM; hits give high values.
Chain of Mannose-6-phosphate isomerase (Homo sapiens) (P34949 whole entry, looked up): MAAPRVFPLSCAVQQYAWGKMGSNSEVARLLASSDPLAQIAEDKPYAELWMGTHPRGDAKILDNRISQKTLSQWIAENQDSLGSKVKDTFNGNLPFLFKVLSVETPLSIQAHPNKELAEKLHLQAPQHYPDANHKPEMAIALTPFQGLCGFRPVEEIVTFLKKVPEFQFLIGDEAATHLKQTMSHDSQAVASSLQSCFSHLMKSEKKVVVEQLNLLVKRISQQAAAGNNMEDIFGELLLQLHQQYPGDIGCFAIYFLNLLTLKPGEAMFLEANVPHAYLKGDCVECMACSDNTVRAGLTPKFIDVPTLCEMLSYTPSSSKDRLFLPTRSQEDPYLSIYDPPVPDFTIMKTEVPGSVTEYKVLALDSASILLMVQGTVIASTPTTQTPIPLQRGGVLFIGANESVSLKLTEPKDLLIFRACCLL
Turning to `CCNC(=O)/C(=C\C=C\c1ccccc1)NC(=O)c1ccc(Br)o1`, the inhibition was -11.4% (inactive).

For the molecule `Cc1ccccc1C(=O)NNC(=O)C12CC3CC(CC(C3)C1)C2`, the inhibition is 7% (inactive).

Consider `Cn1cccc1C(=O)C(=O)Nc1ccccc1`, for which the inhibition was -5.5% (inactive).

For the molecule `Cc1cc(-c2[nH]nc3c2C(c2ccc(Cl)cc2)C(C#N)=C(N)O3)c(C)s1` (centres undefined), the inhibition was 26.2% (inactive).

`COC(=O)C(CCSC)NC(=O)CNS(=O)(=O)c1ccc(Br)cc1` (centres undefined): the inhibition was -7.6% (inactive).

Consider `COc1ccc(-n2c3nc4ccccc4nc3c3c(=N)oc(C)nc32)cc1`, for which the inhibition was 55.9% (active).

`O=C(O)c1cccc(NS(=O)(=O)c2ccc(C3CCCCC3)cc2)c1`: the inhibition is -7% (inactive).

Regarding `CC(C)=CC(=O)N1CCCc2ccccc21`, the inhibition is 10.1% (inactive).

As to `COCCCn1c(=N)c(C(=O)NCC2CCCO2)cc2c(=O)n3cccc(C)c3nc21` (centres undefined), the inhibition was 53.6% (active).

On to `COC(=O)C1=C2SC(C)C(=O)N2C(N)=C(C#N)C1c1cc(OC)c(OC)c(OC)c1` (centres undefined), for which the inhibition is 24.2% (inactive).

Take `CCN1CCN(c2cc(C)c3cc(NC(=S)N4CCN(c5ccccc5)CC4)ccc3n2)CC1`: the inhibition was 28.1% (inactive).

Regarding `O=C(OCc1cccnc1)C1=Cc2ccccc2OC1`, the inhibition was -1.4% (inactive).

Regarding `O=C(CCC(=O)N/N=C/c1cc(Cl)cc(Cl)c1O)NCc1ccccc1`, the inhibition is 17.9% (inactive).

With `O=C(Nc1ccccc1-c1ccccc1)C1CCC1`, the inhibition was 8.4% (inactive).

As to `CC(=O)c1ccc(N2CCN(C(=O)Nc3ccc(C)cc3)CC2)cc1`, the inhibition was -1.7% (inactive).

Take `N#Cc1c(N)n(-c2ccccc2)c(=O)c2cc([N+](=O)[O-])ccc12`: the inhibition is 36.6% (inactive).

On to `CN(c1ccc(O)cc1)c1nc(-c2ccccc2)cs1`, for which the inhibition was 25.1% (inactive).

For the molecule `COc1cc2c(cc1NC(=O)CSc1cccc[n+]1[O-])oc1ccccc12`, the inhibition was -6.2% (inactive).

As for `Cc1ccc(NS(=O)(=O)Cc2ccccc2)nc1`, the inhibition was 16.5% (inactive).

For `COC(=O)C1=C(C)NC(=O)/C1=C\c1cc(C)n(-c2ccccc2F)c1C`, the inhibition is -51.3% (inactive).

Regarding `Cc1ccc(-c2cn3c(n2)SCC3)cc1`, the inhibition is 1% (inactive).

Take `O=c1cc(Nc2ccc3c(c2)OCCO3)[nH]c(=O)n1-c1ccc(Br)cc1`: the inhibition is 57.5% (active).

As to `CCc1ccc(C(=O)CSc2ncn[nH]2)cc1`, the inhibition is -20.5% (inactive).

For `Cc1ccc2n(n1)c(=O)c(Cc1ccccc1)c([O-])[n+]2-c1ccccc1`, the inhibition was 7.7% (inactive).

Regarding `CC(C)C(=O)NC(Nc1cccc2cccnc12)C(Cl)(Cl)Cl` (centres undefined), the inhibition was 41.4% (inactive).

On to `O=C(Nc1ccc2nsnc2c1)N1CCCCCC1`, for which the inhibition was 21.5% (inactive).

For the molecule `CCN1C(=O)c2cccc3c(NC(=O)C(C)(C)C)ccc1c23`, the inhibition is 11.8% (inactive).

For the molecule `COc1ccc(C2=COc3ccccc3C(=O)N2)cc1`, the inhibition was -6.2% (inactive).

Take `O=C(NC1=NCCS1)c1cccc(S(=O)(=O)N2CCCCC2)c1`: the inhibition is 7.1% (inactive).

As to `C/C(=N/NC(=O)c1ccccc1)C(=O)O`, the inhibition was 33.7% (inactive).

On to `O=C(NCc1ccccn1)c1cccs1`, for which the inhibition is 4.7% (inactive).

With `Cc1nn(-c2ccccc2)c2c1C1(C(=O)N3c4c(cccc41)C(C)CC3(C)C)C(C#N)=C(N)O2` (centres undefined), the inhibition is 21% (inactive).

As to `CC(=O)Nc1ccc(S(=O)(=O)Nc2c(C)n(C)n(-c3ccccc3)c2=O)cc1`, the inhibition was 4.8% (inactive).

In the case of `CN(C)C=Nc1ccc2nn(-c3ccccc3)nc2c1`, the inhibition was 60.2% (active).

Take `CC(C)n1nnnc1SCC(=O)NCc1ccc2c(c1)OCO2`: the inhibition is -4.5% (inactive).

In the case of `COCCn1c(SCc2cccnc2)nnc1-c1ccco1`, the inhibition is -18.7% (inactive).

Regarding `Cc1[nH]c2ccccc2c1/C=N/NC(=O)Nc1ccccc1`, the inhibition is -7.2% (inactive).

With `COc1ccc(/C=N/Nc2nc(N3CCCC3)nc(N3CCCC3)n2)cc1`, the inhibition is 0.1% (inactive).

As for `CCN(CC)S(=O)(=O)c1cccc(C(=O)Nc2ccc(C#N)cc2)c1`, the inhibition was 16.5% (inactive).

In the case of `CCOC(=O)Cn1c2ccc(C)cc2c2nc(C)sc21`, the inhibition is 26.1% (inactive).

`c1ccc(CC2CNc3ccccc3CN2)cc1` (centres undefined): the inhibition was -7% (inactive).

With `Cc1ccc(OCC(=O)c2cc(C)n(C3CC3)c2C)c([N+](=O)[O-])n1`, the inhibition was 10.6% (inactive).

As to `CCOC(=O)C1CCCN(C2CC(=O)N(c3ccc(C)cc3)C2=O)C1` (centres undefined), the inhibition is -2.1% (inactive).

`O=C(N/N=C\c1ccc([N+](=O)[O-])o1)C1COc2ccccc2O1` (centres undefined): the inhibition was 21.3% (inactive).

Consider `Cc1cccc(OCCOc2ccccc2C=C(C#N)C#N)c1`, for which the inhibition was 11% (inactive).

Turning to `O=C(COc1ccccc1)NCCSCc1ccco1`, the inhibition is 5.1% (inactive).

Consider `CC(=O)N(c1c(C)n(C)n(-c2ccccc2)c1=O)C1(C(=O)NC2CCCCC2)CCCCC1`, for which the inhibition was 1.3% (inactive).

`C=CCSc1nc2sc3c(c2c(=O)n1CC=C)CCc1ccccc1-3`: the inhibition is 33.5% (inactive).

Regarding `O=CN1CCN(C(C(=O)NC2CCCCC2)c2cc3c(cc2[N+](=O)[O-])OCO3)CC1` (centres undefined), the inhibition is 58.3% (active).

Turning to `Cc1ccc(NC2=C(NCCO)C(=O)c3ccccc3C2=O)cc1`, the inhibition was 47.8% (inactive).

In the case of `Cc1ccc(C=Nc2ccc(N(C)C)cc2)o1`, the inhibition was 51.8% (active).

In the case of `OCc1ccnc2c(O)cccc12`, the inhibition was 59.6% (active).

For `Cc1ccc(-n2nnnc2Sc2nc([N+](=O)[O-])nn2C)cc1`, the inhibition was 18.5% (inactive).

Turning to `CC(C)CCNC(=O)C(c1ccc(O)cc1)N(C(=O)C1COc2ccccc2O1)c1cccc(O)c1` (centres undefined), the inhibition is 60.7% (active).

In the case of `CCOC(=O)N/C(N)=N/c1nc2ccccc2s1`, the inhibition is -3.7% (inactive).

For the molecule `CCOC(=O)C1=C(CSc2nc(-c3ccccc3)ccc2C#N)OC(N)=C(C#N)C1c1ccc(OC)cc1` (centres undefined), the inhibition is 29.4% (inactive).

Consider `Cc1ccc(N/N=C/c2c(C)c(C#N)c(=O)n(C)c2O)cc1C`, for which the inhibition is 23.3% (inactive).

As to `O=C(NCC(F)(F)F)Nc1ccccn1`, the inhibition was -4.8% (inactive).

Regarding `CC1=C(C)C(=O)C(CCCCC#CCCCC#CCO)=C(C)C1=O`, the inhibition was 19.9% (inactive).

Turning to `NC(=O)C1=C[C@H](c2csc3ccccc23)C[C@H](OCCCCO)O1`, the inhibition is 63.4% (active).

In the case of `CCOc1cc(N2CCOCC2)c(OCC)cc1NC(=O)COC(=O)[C@@H]1CCCN1S(=O)(=O)c1ccccc1F`, the inhibition was 53% (active).

On to `O=C(Nc1ccc2c(c1)CCC2)Nc1ccc2c(c1)OCO2`, for which the inhibition was 11% (inactive).

As for `CCc1ccc(C2C(C#N)=C(N)N(N(C)C)C3=C2C(=O)CCC3)s1` (centres undefined), the inhibition was 59.7% (active).

On to `O=C(CN1CCN(c2ccc(O)cc2)CC1)Nc1ccc2c(c1)OCCO2`, for which the inhibition is 62.8% (active).

Regarding `N#Cc1ccsc1NC(=O)CN1CCN(c2ccccc2)CC1`, the inhibition is 7.6% (inactive).

On to `Cn1cccc1CNC(=O)Nc1ccccc1`, for which the inhibition was -5.8% (inactive).

As for `COc1cccc2c(=O)c(SC(F)(F)C(F)C(F)(F)F)c(C)[nH]c12` (centres undefined), the inhibition is 6.8% (inactive).

For `COc1ccc(N/C(C)=C/C(=O)c2ccccc2)cc1`, the inhibition is 14.3% (inactive).

Consider `Nc1nc(SCC(=O)NCCCO)nc2sc3c(c12)CCC3`, for which the inhibition was 57% (active).

As to `O=C(Cn1cnc2sc(-c3ccccc3)cc2c1=O)NCc1ccccc1`, the inhibition is -8.4% (inactive).

Take `O=C(N/N=C\c1ccc(-c2ccccc2[N+](=O)[O-])o1)C1COc2ccccc2O1` (centres undefined): the inhibition was 55.3% (active).

For `O=C(COC(=O)c1ccccc1[N+](=O)[O-])c1ccc(C2CCCCC2)cc1`, the inhibition was -0.8% (inactive).

On to `FC(F)(F)c1cc(-c2cccs2)nc2nc(N3CCOCC3)sc12`, for which the inhibition is -4.4% (inactive).

Regarding `O=C(Nc1ccc2c(c1)OCO2)Nc1ccc2c(c1)OCO2`, the inhibition is 15.8% (inactive).

In the case of `CN1CC(=O)N(CC(=O)N2CCC(Cc3ccccc3)CC2)C1=O`, the inhibition is -3.5% (inactive).

As to `CCOc1ccc(-c2csc(N)c2C(=O)OC)cc1`, the inhibition is 19.4% (inactive).

For the molecule `COc1ccc(CC(=O)N2CCN(c3ccccn3)CC2)cc1`, the inhibition was 8.3% (inactive).

Take `CCOc1cc(N2CCOCC2)c(OCC)cc1NC(=O)CSc1ncccn1`: the inhibition is 50.6% (active).

Turning to `O=S(=O)(NCc1ccncc1)c1ccccc1`, the inhibition is -9.4% (inactive).

Consider `O=C(NCc1ccccc1)Nc1cccn(Cc2ccccc2F)c1=O`, for which the inhibition was 20.5% (inactive).

Regarding `Cc1cc(Nc2c(C#N)c(N)nn2C)ccc1F`, the inhibition is 0.7% (inactive).

As for `c1ccc2c(-n3cccn3)cccc2c1`, the inhibition was -0.8% (inactive).

Take `CC1Cc2ccccc2N1c1ncnc2c1nnn2Cc1ccccc1Cl` (centres undefined): the inhibition is -1.3% (inactive).

As for `CCOC(=O)c1ccccc1NC(=O)COC(=O)C1=COCCO1`, the inhibition was 3.8% (inactive).

With `CN(C)S(=O)(=O)c1cccc(-c2cn3ccccc3n2)c1`, the inhibition was -10.7% (inactive).

Consider `COc1cc(C2C(C#N)=C(N)Oc3cc(C)n(CCN4CCOCC4)c(=O)c32)cc(OC)c1OC` (centres undefined), for which the inhibition is -11.7% (inactive).

As to `Cc1ccc(S(=O)(=O)c2nc(-c3ccco3)oc2SCC(=O)NCC2CCCO2)cc1` (centres undefined), the inhibition was 18.4% (inactive).

Consider `C=CCNC1=C(Cl)C(=O)c2ccccc2C1=O`, for which the inhibition was 38.6% (inactive).

Regarding `Cc1cc(C)nc(N(C#N)S(=O)(=O)c2ccc(Br)cc2)n1`, the inhibition is -3.3% (inactive).

Consider `CCn1c(=O)c(C(=O)NNS(=O)(=O)c2ccc(Cl)cc2)c(O)c2ccccc21`, for which the inhibition was -7.4% (inactive).

As to `Nc1nc(SCC(=O)Nc2cc(S(=O)(=O)N3CCOCC3)ccc2Cl)n[nH]1`, the inhibition is -10.9% (inactive).

As for `Fc1ccc2nc(C3CCCCN3Cc3nc(CC4CC4)no3)[nH]c2c1` (centres undefined), the inhibition was 53.6% (active).

Consider `CC1CCCCC1NCc1cccc([N+](=O)[O-])c1` (centres undefined), for which the inhibition is 2.2% (inactive).

Regarding `CCOc1ccc(/C=C2\SC(N3CCc4ccccc4C3)=NC2=O)cc1`, the inhibition was 3.5% (inactive).

Consider `CCC(=O)NC(c1cccs1)c1ccc2cccnc2c1O` (centres undefined), for which the inhibition is 49.8% (inactive).

Turning to `CCOC(=O)C1CCN(C(=O)Nc2ccc3nccnc3c2)CC1`, the inhibition is 49.9% (inactive).

Take `O=C(O)c1cc(Cl)c(Cl)cc1C(=O)Nc1cccc2cccnc12`: the inhibition was 46% (inactive).

Regarding `COc1ccc(CC(=O)OC(C)CN2CCOCC2)cc1` (centres undefined), the inhibition is -1.4% (inactive).

With `COc1cccc(C2=NOC(C(=O)NC3CCCCC3)C2)c1` (centres undefined), the inhibition was 53.2% (active).

Source of the values: PubChem BioAssay AID1220 (Sanford-Burnham Center for Chemical Genomics, 2008).
